Measured values published in PubChem BioAssay AID1159580 (chemical genetic matrix, 2015).
Hit rate of the full screen: of about 5,500 compounds, about 2,000 (36%) were called active. Not shown: some 18% with an inconclusive outcome. Rule as the data show it: active = normalized growth mostly below about 0.91 (no sharp cut-off); inconclusive = no clear call, values can overlap the other calls; inactive = mostly above about 0.92. Some of the results follow.

Assay: chemical genetic growth profiling, strain panel (AID 1159580);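 also: tested at 20 µM; growth read once vehicle control cultures reached saturation at 30 °C; 1 = growth at the plate median or of vehicle wells; lower values mean less growth of the strain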
Settings: S. cerevisiae deletion strains, growth OD
[1] = locus YAR019C, strain CDC15, stronger effect = lower value
[2] = locus YBL105C, strain PKC1, stronger effect = lower value
[3] = locus YBR135W, strain CKS1, stronger effect = lower value
[4] = locus YBR136W, strain MEC1, stronger effect = lower value
[5] = locus YBR160W, strain CDC28, stronger effect = lower value
[6] = locus YDL017W, strain CDC7, stronger effect = lower value
[7] = locus YDL028C, strain MPS1, stronger effect = lower value
[8] = locus YDL101C, strain DUN1, stronger effect = lower value
[9] = locus YDL108W, strain KIN28, stronger effect = lower value
[10] = locus YDL132W, strain cdc53, stronger effect = lower value
[11] = locus YDL214C, strain PRR2, stronger effect = lower value
[12] = locus YDR052C, strain DBF4, stronger effect = lower value
[13] = locus YDR054C, strain cdc34, stronger effect = lower value
[14] = locus YDR226W, strain ADK1, stronger effect = lower value
[15] = locus YDR477W, strain SNF1, stronger effect = lower value
[16] = locus YER123W, strain YCK3, stronger effect = lower value
[17] = locus YER133W, strain GLC7, stronger effect = lower value
[18] = locus YFL009W, strain cdc4, stronger effect = lower value
[19] = locus YFL029C, strain CAK1, stronger effect = lower value
[20] = locus YFR003C, strain YPI1, stronger effect = lower value
[21] = locus YFR019W, strain FAB1, stronger effect = lower value
[22] = locus YFR028C, strain CDC14, stronger effect = lower value
[23] = locus YGR040W, strain KSS1, stronger effect = lower value
[24] = locus YGR052W, strain FMP48, stronger effect = lower value
[25] = locus YGR092W, strain DBF2, stronger effect = lower value
[26] = locus YHR030C, strain SLT2, stronger effect = lower value
[27] = locus YHR079C, strain IRE1, stronger effect = lower value
[28] = locus YHR082C, strain KSP1, stronger effect = lower value
[29] = locus YHR205W, strain SCH9, stronger effect = lower value
[30] = locus YIL147C, strain SLN1, stronger effect = lower value
[31] = locus YJL095W, strain BCK1, stronger effect = lower value
[32] = locus YJL128C, strain PBS2, stronger effect = lower value
[33] = locus YJL157C, strain FAR1, stronger effect = lower value
[34] = locus YJR016C, strain ILV3, stronger effect = lower value
[35] = locus YJR066W, strain TOR1 (second series), stronger effect = lower value
[36] = locus YJR066W, strain TOR1, stronger effect = lower value
[37] = locus YKL048C, strain ELM1, stronger effect = lower value
[38] = locus YKL067W, strain YNK1, stronger effect = lower value
[39] = locus YKL101W, strain HSL1, stronger effect = lower value
[40] = locus YKL193C, strain SDS22, stronger effect = lower value
[41] = locus YKL203C, strain TOR2, stronger effect = lower value
[42] = locus YLR113W, strain HOG1, stronger effect = lower value
[43] = locus YLR133W, strain CKI1, stronger effect = lower value
[44] = locus YLR403W, strain SFP1, stronger effect = lower value
[45] = locus YML070W, strain DAK1, stronger effect = lower value
[46] = locus YMR001C, strain CDC5, stronger effect = lower value
[47] = locus YMR205C, strain PFK2 (second series), stronger effect = lower value
[48] = locus YMR277W, strain FCP1, stronger effect = lower value
[49] = locus YNL006W, strain LST8, stronger effect = lower value
[50] = locus YNL020C, strain ARK1, stronger effect = lower value
[51] = locus YNL161W, strain CBK1, stronger effect = lower value
[52] = locus YNL183C, strain NPR1, stronger effect = lower value
[53] = locus YNL207W, strain RIO2, stronger effect = lower value
[54] = locus YNL222W, strain SSU72, stronger effect = lower value
[55] = locus YNL307C, strain MCK1 (second series), stronger effect = lower value
[56] = locus YOL078W, strain AVO1, stronger effect = lower value
[57] = locus YOL136C, strain PFK27, stronger effect = lower value
[58] = locus YOR061W, strain CKA2, stronger effect = lower value
[59] = locus YOR119C, strain RIO1, stronger effect = lower value
[60] = locus YOR231W, strain MKK1, stronger effect = lower value
[61] = locus YOR329C, strain SCD5, stronger effect = lower value
[62] = locus YPL031C, strain PHO85, stronger effect = lower value
[63] = locus YPL153C, strain RAD53, stronger effect = lower value
[64] = locus YPL204W, strain HRR25, stronger effect = lower value
[65] = locus YPL209C, strain IPL1, stronger effect = lower value
[66] = locus YPL256C, strain CLN2, stronger effect = lower value
[67] = locus YPR025C, strain CCL1, stronger effect = lower value
[68] = locus YPR106W, strain ISR1, stronger effect = lower value
[69] = locus YPR111W, strain DBF20, stronger effect = lower value
[70] = strain NNK1, stronger effect = lower value
[71] = strain TSCII, stronger effect = lower value

Measured: normalized growth

CCOC(=O)C(O)(c1ccc(NC(=O)c2ccc(Cl)c(Cl)c2)cc1)C(F)(F)F (stereo unspecified)
inactive: [1] 0.998 | [2] 0.988 | [3] 1 | [4] 0.989 | [5] 0.996 | [6] 0.997 | [7] 0.993 | [8] 0.994 | [9] 0.997 | [10] 0.997 | [11] 0.874 | [12] 0.996 | [13] 0.991 | [14] 0.992 | [15] 0.92 | [16] 0.859 | [17] 0.926 | [18] 0.99 | [19] 0.992 | [20] 0.999 | [21] 0.933 | [22] 1 | [23] 0.915 | [24] 0.979 | [25] 0.892 | [26] 0.962 | [27] 0.953 | [28] 0.967 | [29] 0.928 | [30] 0.986 | [31] 1.01 | [32] 0.946 | [33] 0.913 | [34] 0.988 | [35] 0.914 | [36] 0.994 | [37] 0.953 | [38] 0.935 | [39] 0.901 | [40] 1 | [41] 0.994 | [42] 0.977 | [43] 0.939 | [44] 0.94 | [45] 0.886 | [46] 0.997 | [47] 0.941 | [48] 1 | [49] 0.986 | [50] 0.919 | [51] 0.99 | [52] 1.02 | [53] 0.992 | [54] 0.994 | [55] 0.91 | [56] 1 | [57] 0.895 | [58] 0.911 | [59] 0.957 | [60] 0.977 | [61] 1 | [62] 0.896 | [63] 0.912 | [64] 0.922 | [65] 0.996 | [66] 0.976 | [67] 1 | [68] 0.988 | [69] 0.986 | [70] 0.987 | [71] 0.993

CCOC(=O)C(NC(=O)c1cccc(Cl)c1)(Nc1nc2ccccc2s1)C(F)(F)F (stereo unspecified)
active: [26] 0.796 | [42] 0.823
inactive: [1] 0.967 | [2] 0.957 | [3] 0.956 | [4] 0.96 | [5] 0.967 | [6] 0.962 | [7] 0.961 | [8] 0.973 | [9] 0.963 | [10] 0.952 | [11] 0.927 | [12] 0.955 | [13] 0.952 | [14] 0.956 | [15] 0.917 | [16] 0.906 | [17] 0.9 | [18] 0.954 | [19] 0.975 | [20] 0.957 | [21] 0.955 | [22] 0.963 | [23] 0.926 | [24] 0.943 | [25] 0.996 | [27] 1 | [28] 0.989 | [29] 1.01 | [30] 0.955 | [31] 0.98 | [32] 0.949 | [33] 0.915 | [34] 0.963 | [35] 0.949 | [36] 1.02 | [37] 0.937 | [38] 0.94 | [39] 0.929 | [40] 0.964 | [41] 1.01 | [43] 0.935 | [44] 1.02 | [45] 0.914 | [46] 0.967 | [47] 0.941 | [48] 0.964 | [49] 0.966 | [50] 0.931 | [51] 0.96 | [52] 1.07 | [53] 0.961 | [54] 0.968 | [55] 0.916 | [56] 0.962 | [57] 0.924 | [58] 0.939 | [59] 0.992 | [60] 0.967 | [61] 0.964 | [62] 0.917 | [63] 0.927 | [64] 0.913 | [65] 0.962 | [66] 0.894 | [67] 0.966 | [68] 0.962 | [69] 0.958 | [70] 0.971 | [71] 0.962

COc1ccccc1NC(=S)NCCc1ccc(OC)c(OC)c1
inactive: locus YAL013W, strain DEP1, stronger effect = lower value 0.997 | locus YBR229C, strain ROT2, stronger effect = lower value 1 | [8] 1.05 | locus YDR150W, strain NUM1, stronger effect = lower value 1.02 | locus YEL061C, strain CIN8, stronger effect = lower value 0.998 | locus YGR078C, strain PAC10, stronger effect = lower value 0.998 | [26] 0.979 | locus YHR087W, strain rtc3, stronger effect = lower value 1.02 | locus YJR043C, strain POL32, stronger effect = lower value 0.982 | locus YJR075W, strain HOC1, stronger effect = lower value 0.991 | locus YLR039C, strain RIC1, stronger effect = lower value 0.91 | locus YLR058C, strain SHM2 (second series), stronger effect = lower value 0.99 | locus YLR085C, strain ARP6, stronger effect = lower value 0.942 | locus YLR262C, strain YPT6, stronger effect = lower value 0.954 | locus YML094W, strain GIM5, stronger effect = lower value 1.1 | locus YMR219W, strain ESC1, stronger effect = lower value 0.999 | locus YMR263W, strain SAP30, stronger effect = lower value 0.989 | locus YNL153C, strain GIM3, stronger effect = lower value 1.02 | locus YNL298W, strain CLA4 (second series), stronger effect = lower value 0.952 | locus YNL322C, strain KRE1, stronger effect = lower value 0.997 | locus YNR030W, strain Alg12, stronger effect = lower value 1.02 | locus YPL055C, strain LGE1, stronger effect = lower value 1.03 | locus YPL241C, strain CIN2, stronger effect = lower value 0.927 | locus YPR135W, strain CTF4, stronger effect = lower value 1.04
